High-throughput results from PubChem.
Cruzain inh Det: inhibitors of Trypanosoma cruzi cruzain with detergent | P25779 | purified cruzain, Z-FR-AMC fluorescence, 0.01% Triton | Potency, µM, hits mostly inhibitors | 200,000 tested, 0.43% active | AID 1478; also: nearly all actives have a fitted effect of over 40% in size
Target sequence (P25779 123-467 limits assumed): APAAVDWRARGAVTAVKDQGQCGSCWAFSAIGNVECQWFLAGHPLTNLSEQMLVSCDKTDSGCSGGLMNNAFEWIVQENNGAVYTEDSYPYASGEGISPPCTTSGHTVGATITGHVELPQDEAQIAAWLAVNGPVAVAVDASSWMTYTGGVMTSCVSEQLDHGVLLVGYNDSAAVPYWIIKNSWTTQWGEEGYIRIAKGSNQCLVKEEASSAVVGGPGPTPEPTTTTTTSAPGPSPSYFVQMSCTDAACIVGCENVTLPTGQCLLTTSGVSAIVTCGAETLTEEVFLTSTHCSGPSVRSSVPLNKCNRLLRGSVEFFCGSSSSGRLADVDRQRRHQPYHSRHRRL
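Enzyme 1.5 nM, Z-FR-AMC 2 uM, NaOAc 100 mM pH 5.5, DTT 5 mM, Triton X-100 0.01%; 15 min RT compound preincubation; kinetic ex360/em450, 60 s delta.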
Cruzain noTriton: cruzain (T. cruzi) inhibition without detergent | P25779 | purified cruzain, Z-FR-AMC fluorescence, no detergent | Potency, µM, hits mostly inhibitors | 200,000 tested, 2.3% active | AID 1476; also: nearly all actives have a fitted effect of over 40% in size
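Purified cruzain at 1.5 nM, pre-incubated 15 min with compound at room temperature in 100 mM sodium acetate pH 5.5, 5 mM DTT, 0.00005% Triton X-100. Reaction started with 2 uM Z-FR-AMC; AMC fluorescence increase over 60 s gives rate.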
NS1 function inh: blocks influenza NS1 protein function | 270,000 tested, 0.4% active | Potency, µM (top dose mostly 46.1 µM) | AID 2326; calls by dose curve; also: actives are rising curves; nearly all actives have a fitted effect of over 50% in size
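In this qHTS, NS1 from influenza A is expressed in budding yeast, where it slows growth. Cells are switched from glucose to 2% galactose medium (pH 6.0, -URA), treated with compound, and growth recovery is read at OD600.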
Hits are given with their value; - = inactive; ? = inconclusive; . = no result given. Only a selection was taken, and hits are over-represented in it overall. Unless noted, calls follow the shape of the dose curve; as a rule, active = well fitted curve in the direction sought with a large enough effect; inconclusive = small, poorly fitted or top-dose-only effect, or another doubt; inactive = no such curve, though single readings can be large; an effect the other way counts as inactive or inconclusive.

SMILES	Cruzain inh Det	Cruzain noTriton	NS1 function inh
O=[N+]([O-])c1ccc(N/N=C\c2cccnc2)nc1	.	.	-
O=C(COC(=O)/C=C/c1nc2ccccc2s1)Nc1cccc(Cl)c1Cl	-	10µM	-
CCCCN1C(=O)/C(=C/C=C2\N(C)c3ccccc3C2(C)C)SC1=S	-	32µM	-
CC1CCc2sc(NC(=S)NC(=O)c3ccccc3)c(C#N)c2C1 (stereo unspecified)	-	25µM	-
Oc1ccc2c(c1-c1c(O)c(Br)cc3c1CCCC3)CCCC2	-	-	.
CCOc1ccc(S(=O)(=O)N2CCN(c3cc(Cl)ccc3Cl)CC2)c2ccccc12	-	10µM	.
COC(=O)CN1C(=S)N(c2ccc(Cl)cc2)C(=O)C1CC(=O)Nc1ccc(Cl)cc1 (stereo unspecified)	-	-	-
Cc1cccc(NCCC(=O)c2ccc(Br)cc2)c1	-	-	-
CCCn1c2ccccc2c2cnn(CC(=O)NCCCN3CCCC(C)C3)c(=O)c21 (stereo unspecified)	.	.	-
COc1ccccc1C(=O)NCCc1nc2ccccc2n1C	?	10µM	-
N#C/C(=C/c1cn(Cc2ccc(F)cc2)c2ccccc12)C(=O)Nc1cccc(Cl)c1	-	7.9µM	.
COC(=O)c1ccc(Cn2c(SCc3cccc(C)c3)nc3ccncc32)cc1	-	?	.
CSCCC(NC(=O)C1CCCCC1)c1nc2ccccc2[nH]1 (stereo unspecified)	.	.	-
O=c1cc(CN2CCN(c3ccc(F)cc3)CC2)nc2sccn12	-	-	-
COCCCN1C(=O)c2ccc(C(=O)NCc3ccccn3)cc2C1=O	.	.	-
O=C(N/N=C\c1cn(-c2ccccc2)nc1-c1ccccc1)c1ccc2c(c1)OCO2	-	20µM	-
COc1ccc(/C=C(/CC(=O)NCc2ccc(Cl)cc2)c2nc3ccccc3s2)cc1	-	32µM	-
Cc1cc(F)ccc1Oc1cc(NN2CCCCC2)c([N+](=O)[O-])cc1[N+](=O)[O-]	.	.	-
COc1ccccc1-c1nc(C#N)c(N2CCC(Cc3ccccc3)CC2)o1	35.5µM	?	-
CC1=C(C(=O)Nc2ccc(C)cc2C)C(c2cccc([N+](=O)[O-])c2)n2nc(C(=O)OC(C)C)nc2N1 (stereo unspecified)	-	?	-
COc1cc(Nc2nc(SCc3cccc(Cl)c3)nc3ccccc23)cc(OC)c1	-	20µM	.
COc1ccc(/C=N/NC(=S)Nc2ccccc2)cc1COc1ccc(F)cc1	-	7.9µM	?
COc1ccc(CNC(=O)CSc2ncc(S(=O)(=O)c3ccc(Br)cc3)c(=O)[nH]2)cc1	-	?	.
COc1ccccc1C(=O)N/C(=C\c1ccccc1)C(=O)NC(Cc1ccccc1)C(=O)O (stereo unspecified)	.	.	-
COc1ccc(-c2cc(C(=O)Nc3sc4c(c3C(N)=O)CCC(C)C4)no2)cc1 (stereo unspecified)	-	-	.
SMILES	Cruzain inh Det	Cruzain noTriton	NS1 function inh
CN1CCc2nc3sc(C(=O)c4ccc(F)cc4)c(N)c3cc2C1	-	-	.
CCCN1C(=O)CN(C2CCCCCC2)C(=O)C1c1ccc(OCC)c(OC)c1 (stereo unspecified)	-	-	.
O=S(=O)(c1ccccc1)c1nc(Nc2ccccc2N2CCOCC2)sc1Cl	-	-	-
COc1cc(Nc2nc(SCc3ccccc3F)nc3ccccc23)cc(OC)c1	-	-	.
c1ccc(-c2ccc(Oc3cc(N4CCOCC4)nc(-c4ccccc4)n3)cc2)cc1	-	10µM	-
C=CCNC(=O)c1ccc2nc(-c3ccccc3)c(-c3ccccc3)nc2c1	-	-	-
CC(C)CNC(=S)NC1CC2CCCC(C1)N2Cc1cccs1 (stereo unspecified)	-	-	-
CN(C)C(CNC(=O)c1coc2ccccc2c1=O)c1ccccc1 (stereo unspecified)	.	.	-
CN1CCc2nc3sc(C(=O)C45CC6CC(CC(C6)C4)C5)c(N)c3cc2C1	?	13µM	?
CCOC(=O)c1ccccc1NC(=O)c1cc2c(s1)-c1ccccc1SC2	-	7.94µM	.
COc1ccc(C(=O)/C=C/c2cn(CC(O)CN3CCc4ccccc43)c3ccccc23)cc1 (stereo unspecified)	-	6.31µM	.
Cc1ccc(Nc2nc(-c3sc(N)nc3C)cs2)cc1	.	.	-
CCOc1nc(Nc2ccccc2)nc(OCC)n1	.	.	-
CCC(=O)N1CCc2cc(S(=O)(=O)CCC(=O)NCc3cccc(OC)c3)ccc21	-	-	-
O=C(CN1CCOCC1)Nc1nc2ccc([N+](=O)[O-])cc2s1	.	.	-
COc1ccc(C(=O)NCC(c2ccc(N(C)C)cc2)N2CCc3ccccc32)cc1 (stereo unspecified)	?	13µM	.
c1cncc(-c2nnc(SCc3nc4ccccc4[nH]3)o2)c1	-	?	-
CN(CC(=O)Nc1nc2ccccc2s1)S(=O)(=O)c1ccc(Br)cc1	-	-	-
COc1ccc2c(CNCc3ccco3)c(C(=O)O)n(Cc3ccccc3)c2c1	-	-	.
CC(=O)c1ccc(-c2cccc(-c3cc(=O)oc4ccc(C(C)(C)C)cc34)c2)cc1	-	28µM	.
OC1(c2cccnc2)CCN(Cc2nnnn2C2CCCCC2)CC1	-	-	-
CC(=O)c1ccc2c(c1)Nc1ccccc1S2	-	25.1µM	-
CC(C)CNC(=O)c1ccccc1NC(=O)/C=C/c1cccc([N+](=O)[O-])c1	-	-	-
CCC(=O)N1CCc2cc(S(=O)(=O)Nc3cc(C)ccc3OC)ccc21	-	?	.
O=C(NCCCc1nc2ccccc2n1Cc1ccccc1)C1CCCCC1	-	-	.
SMILES	Cruzain inh Det	Cruzain noTriton	NS1 function inh
CCCNC(=O)OCC12CC3CC(CC(C3)C1)C2	-	-	-
CCOC(=O)c1c(S(=O)(=O)NCC(=O)Nc2ccc(F)cc2F)c(C)n(C)c1C	.	.	-
Cc1oc2c(cc(NS(=O)(=O)c3ccc(Br)cc3)c3ccccc32)c1C(=O)OCc1ccccc1	-	-	.
O=C(COc1ccccc1)Nc1ccc2c(c1)Cc1cc(NC(=O)COc3ccccc3)ccc1-2	-	2.5µM	-
N#Cc1ccc(-n2c(-c3ccccc3)nnc2-c2ccccc2)cc1C#N	-	20µM	?
Cc1cccc(C)c1NC(=O)COC(=O)c1ccc(N2CCCC2)c([N+](=O)[O-])c1	-	10µM	?
N#Cc1sc2nc(-c3cccs3)cc(-c3ccc(Cl)cc3)c2c1N	-	12.6µM	-
Cc1ccc(C(=O)Nc2nc(-c3cc(Cl)sc3Cl)cs2)cc1	-	?	-
Cc1cc(=O)[nH]c(SCc2nc3ccccc3n2Cc2ccccc2)n1	-	-	-
CCOc1ccc(/C=N/OCC(=O)Nc2cc(C)on2)cc1	-	-	-
O=C(CCCOc1ccc(Cl)cc1Cl)NNC(=O)c1ccc(NC(=O)c2ccccc2)cc1	-	4µM	-
O=S1(=O)c2ccccc2N(Cc2ccc(Cl)cc2F)c2ccccc21	-	32µM	.
Nc1ccc(-c2nc3ccc(C(=O)O)cc3s2)cc1	25µM	?	-
COc1ccc(NC(=O)c2oc3ccccc3c2NC(=O)c2cc3ccccc3o2)cc1	-	?	.
CC(=O)c1cccc(NC(=O)/C(=C\c2cccnc2)NC(=O)c2ccc(C)cc2)c1	.	.	-
COCCCN(C(=O)Cc1ccc(Cl)c(Cl)c1)c1c(N)n(Cc2ccccc2)c(=O)[nH]c1=O	.	.	-
Cc1ccc(CN2CCN(Cc3cn(C(C)C)c4ccccc34)CC2CCO)o1 (stereo unspecified)	.	.	-
COc1cc(-c2nn3c(-c4ccccc4)nnc3s2)cc(OC)c1OC	-	?	-
